Screens: PubChem BioAssay, National Center for Advancing Translational Sciences (NCATS)
The list is not random: actives were taken first. Their share in the collection is about 2.3%.
ELG1 repair inh – ELG1-dependent DNA repair inhibition; AID 504467; HEK293T ELG1-luciferase reporter, luminescence, 16 h; DNA damage induced by 5-fluorouridine; 330,000 compounds, 2.3% hits; Potency, µM (doses to about 46.1 µM), for inactives: top-dose activity change, negative = inhibition, actives largely listed as inhibitors; further: potency means the concentration at half of the fitted maximal effect; on the % scale 0 is the no-effect control and ±100 the full control effect; nearly all actives have a fitted effect of over 55% in size
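HEK293T cells expressing luciferase-tagged ELG1 (2,000/well) received 5-Fluorouridine plus compound or DMSO for 16 hr at 37 °C. Luciferase was read by ONE-Glo luminescence after 30 min at room temperature.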
Giardia killer – Giardia lamblia killing. Giardia lamblia trophozoite viability. activity change, % at 7.66 µM, hits read low. 340,000 compounds, 0.15% hits. AID 540267; in the data active means activity change below about -80%; inconclusive means between about -30% and that limit;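 further: parasites exposed to compound for two days anaerobically before the ATP read; on the % scale 0 is the no-effect control and ±100 the full control effect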
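Compounds were tested on trophozoites seeded at 100 cells/well and held 48 hrs at 37 deg C anaerobically. An ATP-based luminescent kit measured the remaining live cells.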
FUS yeast rescue – rescues growth of FUS-expressing yeast. S. cerevisiae FUS-expressing, growth rescue, OD600, 24 h. Potency, µM (top dose mostly 76.6 µM), actives largely listed as activators. 390,000 compounds, 0.24% hits;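 further: potency means the concentration at half of the fitted maximal effect; plate controls were DMSO vehicle for no effect and reference control for full effect; nearly all actives have a fitted effect of over 55% in size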
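FUS-expressing yeast, raffinose-pregrown, induced in 2% galactose minimal medium at OD 0.005; compounds in a dilution series, 24hr at 30C. Growth restoration read as absorbance at 600 nm. CP55940 positive control, DMSO negative.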
TRPV1 ag – activates the human vanilloid receptor TRPV1; TRPV1-expressing cells, Fluo-8 calcium influx, agonist mode; 320,000 compounds, 0.19% hits; Q8NER1; activation, % at 8.33 µM; in the data active means activation above about 80%; inconclusive means between about 30% and that limit; further: 0% is about no effect
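Fluo-8 calcium influx in TRPV1-expressing cells, kinetic read (ex 480/em 520 nm). Compound added and read 3 min for agonist activity, followed by capsaicin at EC20 final and 2 min further read for enhancement.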
TRPV1 potentiator – human TRPV1 potentiation; Q8NER1; TRPV1-expressing cells, Fluo-8 calcium influx, capsaicin EC20 potentiation; potentiation, % at 8.33 µM; 320,000 compounds, 0.02% hits; AID 540277; in the data active means potentiation above about 80%; inconclusive means between about 30% and that limit; further: 0% is about no effect
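Cells expressing TRPV1 were dye-loaded with Fluo-8 and read kinetically: 10 s baseline, 3 min after compound (agonist portion), then 2 min after EC20 capsaicin (allosteric enhancer portion). Calcium-bound dye fluorescence at 480/520 nm.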
The depositor's hits bear a star; i = inactive; u = inconclusive; x = no result shown. Unless noted, the call rests on the fitted dose curve; in most records, active means well fitted curve in the direction sought with a large enough effect; inconclusive means small, poorly fitted or top-dose-only effect, or another doubt; inactive means no such curve, though single readings can be large; an effect the other way counts as inactive or inconclusive.

SMILES	ELG1 repair inh	Giardia killer	FUS yeast rescue	TRPV1 ag	TRPV1 potentiator
CCc1ccc(NC(=O)Nc2ccc3c(c2)N(C)C(=O)CS3)cc1	u	7	i	88*	-7
CC1CN(c2nc3c(c(=O)n(Cc4ccc(Cl)cc4)c(=O)n3C)n2C)CC(C)O1 (stereo not drawn)	u	-21	i	106*	-10
Cc1cc(/C=N/Nc2nc(N3CCOCC3)nc(N3CCOCC3)n2)c(C)n1-c1ccccc1	7.3µM*	-1	u	0	u
CCOC(=O)c1cccc2c1-c1ccccc1/C2=N/O	u	-9	i	2	3
COc1ccc(OC)c(C2CC(=O)c3c([nH]c(C(=O)OCC4CCCO4)c3C)C2)c1 (stereo not drawn)	10µM*	-25	i	10	0
Cc1nc(C)c(C(=O)Nc2ccc(Oc3ccccc3)cc2)o1	6%	-4	i	u	-16
O=C(Nc1ccc(Cl)c(Cl)c1)c1ccc(Cl)c(Cl)c1	u	-10	i	u	-14
CCOc1nc(Nc2ccc(OC)c(Cl)c2)nc(N2CCN(c3ccc(OC)cc3)CC2)n1	18µM*	8	i	2	-2
Cc1cccc(C)c1NC(=O)CN(C)CC(=O)Nc1sc2c(c1C(N)=O)CCC2	7.3µM*	-17	i	0	6
CCOc1ccc(CCNC(=O)c2cc(-c3ccccc3)c(N3CCOCC3)s2)cc1OCC	16µM*	16	u	2	17
O=C(O)CCC(=O)NNC(=O)CCC1CCCCC1	-1%	14	i	1	16
CCOC(=O)Cc1csc(NC(=O)Nc2ccc(C)cc2)n1	-2%	-16	i	24	1
CCc1nc(CN2CCN(c3cc(C(F)(F)F)ccn3)CC2)c(C)[nH]1	7.3µM*	-4	i	1	-7
CCOC(=O)C1CCCN(C(=O)CN2C(=O)c3ccccc3C2=O)C1 (stereo not drawn)	5%	2	i	-1	-10
CC1(C)CC(N2CCN(Cc3ccccc3)CC2)=CC(=[N+]2CCCCC2)C1	0.73µM*	4	i	1	-4
COc1ccccc1CNC(=O)c1ccc(CSc2nc3ccncc3n2Cc2cccc(F)c2)cc1	x	x	i	x	x
Cc1ccc(C)c(NC(=O)COC(=O)c2cccc3c2C(=O)c2ccccc2C3=O)c1	23µM*	-24	i	4	1
O=C(COC(=O)c1c2c(nc3ccccc13)CCN(Cc1ccccc1)C2)Nc1c(F)cccc1F	5.8µM*	7	i	9	2
COc1cc(C(=O)OCCCc2cc3ccccc3c(=O)o2)cc(OC)c1OC	u	4	i	3	-10
CC(=O)N1CCN(Cc2nc3cc(NC(=O)c4cccc(Br)c4)ccc3n2C)CC1	8.2µM*	-6	i	-1	1
CN(C)c1ccc(/C=C(\C#N)C(=O)c2ccccc2)cc1	-2%	21	i	84*	22
CCSc1ccc(-c2cc(NC=O)c3ncc(-c4cccc(C(=O)N(C)C)c4)n3c2)cc1	x	x	25µM*	x	x
CC(C)c1ccc(/C=C/C(=O)N2CCOCC2)cc1	u	-7	i	94*	8
COC(=O)c1[nH]c2ccccc2c1NC(=O)CN1CCC(C(N)=O)(N2CCCCC2)CC1	6.5µM*	0	i	-1	21
COc1cc(OC)cc(C(=O)Nc2nc(-c3ccccc3)c(-c3ccccc3)o2)c1	13µM*	-23	i	-5	-32
SMILES	ELG1 repair inh	Giardia killer	FUS yeast rescue	TRPV1 ag	TRPV1 potentiator
CCCS(=O)(=O)N1CCCC(C(=O)NCCOC)C1 (stereo not drawn)	x	x	i	x	x
CCCCCn1c(CN(C)Cc2ccccc2)nc2c1c(=O)n(C)c(=O)n2C	18µM*	-1	i	0	6
Cc1cccc(C)c1NC(=O)CNC(=O)C(NC(=O)c1ccc(C(C)(C)C)cc1)C(C)C (stereo not drawn)	5.2µM*	-19	i	0	-5
Cc1ccc(S(=O)(=O)NCc2ccc(C(=O)N3CCN(Cc4ccccc4)CC3)cc2)cc1	u	15	i	3	4
CCOC(=O)c1c(-c2ccc(C)o2)csc1NC(=S)NC(=O)c1ccccc1Br	u	2	i	2	6
COc1ccc(Cc2[nH]n3c(=O)cc(C(C)C)nc3c2-c2ccccc2)cc1	8.2µM*	-5	i	2	4
NC(=O)c1ccc(NC(=O)COC(=O)c2c3c(nc4ccccc24)/C(=C\c2cccs2)CCC3)cc1	7.3µM*	9	i	u	-4
COc1ccccc1NC(=O)Cn1c(=O)n(CCc2ccccc2)c(=O)c2c3c(sc21)CN(C(C)=O)CC3	x	x	i	x	x
COc1ccc2c(C)c(CCC(=O)NCCc3ccccc3OC)c(=O)oc2c1	x	x	i	x	x
COC(=O)c1[nH]c2ccccc2c1NC(=O)CN1CCN(C(=O)c2ccco2)CC1	21µM*	-15	i	0	5
CCOc1ccc(NC(=O)CN(C)C(=O)c2cccc3ccccc23)cc1OCC	2%	11	i	-2	8
C=Cc1ccc(CSc2nc(-c3ccc(OC)cc3)nc3c2Cc2c(CO)cnc(C)c2O3)cc1	x	x	i	x	x
Cc1ccc2oc(C(=O)Nc3ccc(S(=O)(=O)Nc4nccc(C)n4)cc3)cc(=O)c2c1	x	x	i	x	x
O=C(Nc1cc(Sc2ccccn2)cc([N+](=O)[O-])c1)c1cccc(Cl)c1	6.5µM*	-3	i	-1	-3
O=C(NCCC1=CCCCC1)c1ccc(Cl)c(S(=O)(=O)N2CCOCC2)c1	u	-15	i	82*	-13
N#Cc1c(C(F)(F)F)cc(-c2cccs2)nc1SCC(=O)Nc1ccccc1F	x	x	i	x	x
CN(Cc1ccccc1)C(=O)c1ccc(NC(=O)Cc2cccc(NC(=O)C3CCN(C(=O)C4CCCC4)CC3)c2)cc1	10µM*	-19	u	3	-3
COC(=O)[C@]12C[C@H](CC(=O)NCc3cccc(C(F)(F)F)c3)C(=O)N(Cc3ccco3)C1=C[C@H](C1CCCC1)O[C@@H]2C	x	x	4.5µM*	x	x
Cc1oc(-c2ccc(C(=O)N(C)Cc3ccccc3)cc2)nc1CN1CCc2ccccc21	x	x	20µM*	x	x
COc1ccccc1CNC(=O)CCCn1c(=O)c2ccccc2n(Cc2ccccc2F)c1=O	x	x	i	x	x
CC(=O)N1CCc2c(sc3nc(SCC(N)=O)n(-c4ccc(F)c(Cl)c4)c(=O)c23)C1	x	x	i	x	x
CC1CN(S(=O)(=O)c2ccc(C(=O)Nc3nnc(-c4ccc5c(c4)CCCC5)o3)cc2)CC(C)O1 (stereo not drawn)	2.6µM*	12	i	x	x
COc1ccccc1NC(=O)c1ccc(CN2C(=O)C(C)=C(c3ccc(C)c(C)c3)S2(=O)=O)cc1	x	x	i	x	x
